This is a sample that favours compounds with a hit; in the whole collection about 3.4% have one here.
MITF primary = inhibitors of human MITF | O75030 | AlphaScreen MITF homodimerization, bead proximity signal | inhibition, % at 2.6 µM | 650,000 tested, 0.91% active | AID 1259374; in the data active = inhibition above about 50%;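 also: 0% = vehicle wells with protein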
Target sequence (O75030 whole entry, looked up): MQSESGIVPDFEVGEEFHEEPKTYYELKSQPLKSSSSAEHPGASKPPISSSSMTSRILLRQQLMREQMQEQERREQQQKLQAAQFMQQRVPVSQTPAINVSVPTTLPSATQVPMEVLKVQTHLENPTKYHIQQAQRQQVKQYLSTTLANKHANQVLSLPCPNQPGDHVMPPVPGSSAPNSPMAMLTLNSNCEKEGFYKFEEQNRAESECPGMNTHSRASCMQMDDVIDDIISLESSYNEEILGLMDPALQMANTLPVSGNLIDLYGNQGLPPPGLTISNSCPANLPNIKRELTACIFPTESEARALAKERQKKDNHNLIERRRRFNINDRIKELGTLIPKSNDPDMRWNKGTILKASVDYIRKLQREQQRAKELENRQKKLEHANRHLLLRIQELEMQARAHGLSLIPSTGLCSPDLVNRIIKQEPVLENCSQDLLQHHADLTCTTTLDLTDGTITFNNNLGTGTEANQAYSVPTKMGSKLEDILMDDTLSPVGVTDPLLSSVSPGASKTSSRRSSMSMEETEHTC
FBW7 activator = human FBW7 E3 ligase activation, primary screen. Q969H0. AlphaScreen FBW7–phospho-cyclin E peptide binding, activator screen. normalized activity (activation), % at 26.1 µM. 650,000 tested, 0.13% active. AID 1259310; in the data active = normalized activity above about 1.9%;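 also: purified mutant Fbw7 with reduced substrate affinity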
TEAD-YAP inh = TEAD-YAP interaction inhibition. HEK-TIYL cells, TEAD-Gal4/YAP UAS-luciferase luminescence. inhibition, % at 9.12 µM. 640,000 tested, 1.4% active. AID 1259422; in the data active = inhibition above about 32%;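 also: 0% = median of test compound wells and 100% = reference inhibitor wells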
GPR151 ag = activates the human receptor GPR151 | AID 1508602 | 650,000 tested, 1% active | activation, % at 11.2 µM | PathHunter beta-arrestin GPR151 cells, luminescence | Q8TDV0; in the data active = activation above about 4.9%;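 also: 0% = median of compound wells and 100% = cells with positive control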
Active calls of the source: *; / = not tested or not shown.

SMILES | MITF primary | FBW7 activator | TEAD-YAP inh | GPR151 ag
CCN1/C(=C/c2c3ccccc3cc[n+]2CC)C=Cc2ccccc21 | 22 | 0 | 89* | 1
COc1ccc(/C=C2\SC(=O)N(CC(=O)Nc3ccccc3C)C2=O)cc1OC | 8 | 0 | 1 | 0
Cc1ccc(C)c(S(=O)(=O)Nc2ccc(I)cc2)c1 | 5 | 0 | 47* | 0
Cc1cc(NCCCN2CCCC2=O)nc(N2CCOCC2)n1 | 8 | 7.4* | -3 | -1
Cc1nn(-c2ccc(F)cc2)c2ncc(C(=O)NCCCn3ccnc3)c(Cl)c12 | -9 | 0 | 65* | -1
O=C(Nc1cnc2ccccc2c1)c1cccc(F)c1 | -3 | 0 | 36* | -1
CCOC(=O)Cn1c(C(=O)OCC)cc2oc(C)cc21 | 1 | 0 | -1 | -2
CCCCCCOc1ccc(-c2ccc(-c3noc(-c4ccc(CCCC)cc4)n3)cc2)cc1 | 8 | 0 | -10 | -1
O=S(=O)(c1ccc(NC(=S)N/N=C/c2cccc(O)c2O)cc1)N1CCOCC1 | 59* | -1 | 4 | 0
c1ccc(Cn2c(C3COc4ccccc4O3)nc3ncc(-c4ccncc4)cc32)cc1 (stereo not given) | -6 | 0 | 47* | 0
CCOc1ccc(NC(=O)C(=O)NCCCN)cc1 | -4 | 0 | 76* | -1
O=C(/C=C/Nc1ccc(Br)cc1)c1cccs1 | -4 | 0 | 41* | -2
c1ccc(NNC2=Nc3ccccc3CCC2)cc1 | 3 | 0 | 36* | 0
N[C@@H](Cc1ccc(F)cc1)c1nc2ccc(-c3cn[nH]c3)cc2c(=O)[nH]1 | -6 | -1 | 85* | -3
CC(C)c1ccccc1OCC(=O)NN1C(=O)c2ccccc2C1=O | 8 | 0 | 34* | 0
COC(=O)c1cnn2c(C)c(Cc3ccc(C)cc3)c(C)nc12 | 5 | 0 | 43* | 1
CCSC1=C(C#N)C(c2ccccc2Cl)C(C(=O)Nc2ccccc2C)=C(C)N1 (stereo not given) | 5 | 0 | -4 | 0
Cc1ccc(C)n1CCCC(=O)Nc1ccc2c(c1)OCCO2 | -1 | 0 | 59* | 1
CC(Oc1ccccc1)C(=O)Nc1ccc(S(=O)(=O)NC2CCCCC2)cc1 (stereo not given) | 8 | 0 | 16 | 3
COc1cc(-c2[nH]nc3c2C(c2ccccc2Cl)C(C#N)=C(N)O3)cc(OC)c1OC (stereo not given) | -3 | 0 | 16 | -1
O=C1/C(=C\C=C/c2ccco2)C(C(F)(F)F)=NN1c1ccccc1 | 65* | 0 | 5 | -1
CSCc1c(C(=O)O)oc2ccccc12 | 8 | 0 | 1 | 0
COc1cccc(C2=CC(c3cc(OC)ccc3OC)n3ncnc3N2)c1 (stereo not given) | 24 | 0 | 50* | 0
CCOC(=O)/C(=C(/F)SCC(C)=O)C(F)(F)F | 19 | 0 | 4 | 1
O=C(Nc1ccc(N2CCOCC2)cc1)c1ccnc(Nc2ccc(N3CCOCC3)cc2)c1 | 9 | 0 | -4 | 0
SMILES | MITF primary | FBW7 activator | TEAD-YAP inh | GPR151 ag
Oc1cccc(-c2cnn3c(NCc4cccs4)ccnc23)c1 | 3 | 0 | 99* | -2
O=C(Nc1ccc(Oc2ccccc2)cc1)c1ccc(F)c(S(=O)(=O)N2CCOCC2)c1 | -4 | 0 | 63* | 0
CCOc1ccc(/C=N\NC(=O)c2ccccn2)cc1 | 18 | 0 | 36* | -6
Cc1ccc(C(NC(=O)c2ccccc2)c2ccc3cccnc3c2O)cc1 (stereo not given) | 6 | 0 | 24 | -1
CN(Cc1ccccc1)S(=O)(=O)c1cc(C(=O)Nc2ccc(Oc3ccccc3)cc2)ccc1F | 27 | 0 | 61* | 0
Cc1ccoc1C(=O)N1CCCC(CCC(=O)N2CCN(c3ccccn3)CC2)C1 (stereo not given) | 5 | 0 | 0 | 0
CC(=O)Oc1cccc2ccc(/C=C/c3cccc(F)c3)nc12 | -7 | 0 | 40* | -5
O=C(O)CN1C2=C(C(=O)CCC2)C(c2ccccc2)C2=C1CCCC2=O | 2 | 0 | 3 | 1
O=C(C1CC12CCN(Cc1nc3ccccc3[nH]1)CC2)N1CCN(c2ccccc2)CC1 (stereo not given) | -6 | 0 | 1 | 0
COc1ccc2cc(-c3nc4ccccc4[nH]3)c(=Nc3cccc(C(F)(F)F)c3)oc2c1 | -9 | 0 | 72* | -3
COc1ccc(-n2c(SCC(=O)NCc3cccs3)nnc2-c2cccnc2)cc1 | 5 | 0 | 2 | 0
CC(=O)Nc1ccc(Nc2nc(Nc3ccc(N4CCOCC4)cc3)nc3c2ncn3-c2ccsc2)cc1 | 19 | 0 | 38* | -1
O=C(CSc1nc2ccccc2[nH]1)Nc1cc(Cl)ccc1O | -8 | 0 | 33* | 0
CC(C)c1nnc(C2CCN(C(=O)NCc3ccccc3)CC2)o1 | -2 | 1 | 5 | -1
CCN(CC)C(=O)C1CCCN(c2nc(NCCCN3CCCC3=O)c3ncn(-c4ccccc4)c3n2)C1 (stereo not given) | 8 | 0 | 36* | 3
O=C1C=CC(=O)N1CCCCCCN1C(=O)C=CC1=O | 2 | 0 | 41* | -2
CCCc1oc2ccc(NS(=O)(=O)c3ccc(C)cc3)cc2c1C(=O)OCC | 17 | 0 | 57* | 0
CCN1CCC(Oc2ccc(-c3ccc(C#N)cc3)cc2)CC1 | 3 | 0 | -15 | 4
c1ccc(Nc2nc(NCCN3CCOCC3)c3ncn(C4CCCCC4)c3n2)cc1 | 6 | 0 | 16 | 0
CCOC(=O)CCCCC(=O)c1[nH]c(=O)[nH]c1Cn1ccnc1 | 36 | 0 | -14 | 1
Cn1cnc([N+](=O)[O-])c1S(=O)CC#N (stereo not given) | 14 | 0 | 56* | 0
CC(C)COC(=O)c1ccc(NC(=O)COc2ccc(Br)cc2)cc1 | 0 | 0 | 35* | 1
C/C=C(\C)C(=O)N1CCC2(CCC(CNC(=O)c3ccccn3)O2)CC1 (stereo not given) | 19 | 0 | 0 | 1
COc1ccc(NC(=O)c2cc([N+](=O)[O-])ccc2O)cc1 | -7 | 1 | 86* | -10
COCc1cc(CN2CCOCC2)c(O)c2ncccc12 | 90* | -2 | 2 | 1
SMILES | MITF primary | FBW7 activator | TEAD-YAP inh | GPR151 ag
COc1ccc(-c2nc(NCc3ccccc3)c3ncn(-c4ccccc4)c3n2)cn1 | -1 | 0 | 8 | -1
CCOC(=O)C1=C(C)N=c2s/c(=C/c3cnn(C)c3C)c(=O)n2C1c1ccc(OC)cc1OC (stereo not given) | 14 | 0 | -1 | 3
CCCNc1ccnc2c(-c3ccc(N)cc3)cnn12 | 4 | 1 | 76* | -1
CCN(CC)CCCC(C)NC(=O)c1c(O)c2c([nH]c1=O)CCCC2 (stereo not given) | 11 | 1 | 5 | -1
COC(=O)C1=C(C)NC(=O)NC1c1cc(OC)c(O)c([N+](=O)[O-])c1 (stereo not given) | 5 | 0 | -17 | 1
Cc1nn(-c2ccccc2)c(Cl)c1C(=O)NCc1cccnc1 | 4 | 0 | -2 | 0

Screening data deposited in PubChem by The Scripps Research Institute Molecular Screening Center.
